Laboratory results: the OligoGym collection

Each sequence was assayed against TMEM218 (assay: pooled miR-30 sensor sort-seq; sequence = guide strand). Settings: shRNA.
Also: reference of the scale not given here.

| Sequence | sensor-assay potency score (higher = more potent) |
| --- | --- |
| ATCTTAACTTCCACTTCTGGGG | -0.795 |
| TGTGATGATCACAGCACCGAAG | -0.957 |
| TTAACTTCCACTTCTGGGGCTG | 0.528 |
| TAACTTCCACTTCTGGGGCTGG | -0.428 |
| AACATAATGGATTAAAACCAAG | -1.68 |
| TCTTAACTTCCACTTCTGGGGC | -0.618 |
| AAAGCCAGCAGGACATAGCGGC | -0.627 |
| ATGTGATGATCACAGCACCGAA | -1.69 |
| ATCCACAATCTTAACTTCCACT | -0.762 |
| AATCTTAACTTCCACTTCTGGG | -0.603 |
| AAAAAAATGACAGAGAACCTCG | 0.153 |

What follows are sequences tested against TMEM229B in the same assay as above. Settings: shRNA.

| Sequence | sensor-assay potency score (higher = more potent) |
| --- | --- |
| TCGAACTGGGAGTAGTCCCAGG | -0.884 |
| TCAGCGTCCTTGTCGAAGCGGA | -0.896 |
| TCCACGATGAGGATGGAGGTGC | -1.19 |
| TCCTTGTCGAAGCGGAGGCGGA | -1.59 |
| ATGGCATACAGGTACCAGCGGG | -1.1 |
| TTGCGGATGATGAACTGCTCCA | -0.427 |
| AAGTTCACCACGAACTCCCAGG | -0.691 |
| AACTCCCACAGGTAGGTCCAGA | -1.06 |
| TGGCATACAGGTACCAGCGGGA | -0.837 |
| ATCACCTCGCAGAAGTAGCCGT | -0.867 |
| TGAAGTCAAAGTCGAACTGGGA | -0.249 |
| TCACCTCGCAGAAGTAGCCGTG | -0.46 |
